In PubChem BioAssay AID1159580 (chemical genetic matrix, 2015):
In all, about 5,500 compounds went through this assay and about 2,000 (36%) were called active. Roughly 18% stayed inconclusive and do not appear here. Cut-off read from the data, not from the text of the source: active = normalized growth mostly below about 0.91 (no sharp cut-off); inconclusive = no clear call, values can overlap the other calls; inactive = mostly above about 0.92. Some of the results follow.

Experiment: chemical genetic growth profiling, strain panel (AID 1159580);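 note: tested at 20 µM; growth read once vehicle control cultures reached saturation at 30 °C; 1 = growth at the plate median or of vehicle wells; lower values mean less growth of the strain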
Settings: growth OD

Measured: normalized growth

Nc1ccc(C(=O)O)cc1
inactive: S. cerevisiae deletion strains, locus YJR066W, strain TOR1, hits give low values 0.968 | S. cerevisiae deletion strains, locus YJR075W, strain HOC1, hits give low values 1.01 | S. cerevisiae deletion strains, locus YKL009W, strain mrt4, hits give low values 1.02 | S. cerevisiae deletion strains, locus YKL068W, hits give low values 0.993 | S. cerevisiae deletion strains, locus YKL085W, strain MDH1 (second series), hits give low values 0.998 | S. cerevisiae deletion strains, locus YKL085W, strain MDH1, hits give low values 0.998 | S. cerevisiae deletion strains, locus YKL160W, strain elf1, hits give low values 1.03 | S. cerevisiae deletion strains, locus YKL190W, strain CNB1, hits give low values 0.996 | S. cerevisiae deletion strains, locus YKR001C, strain vps1, hits give low values 1.01 | S. cerevisiae deletion strains, locus YKR026C, strain gcn3, hits give low values 1.04 | S. cerevisiae deletion strains, locus YKR091W, strain srl3, hits give low values 1.02 | S. cerevisiae deletion strains, locus YLL001W, strain dnm1, hits give low values 1.03 | S. cerevisiae deletion strains, locus YLL026W, hits give low values 1.04 | S. cerevisiae deletion strains, locus YLL041C, strain sdh2, hits give low values 1.02 | S. cerevisiae deletion strains, locus YLR027C, strain aat2, hits give low values 1.02 | S. cerevisiae deletion strains, locus YLR039C, strain RIC1, hits give low values 0.996 | S. cerevisiae deletion strains, locus YLR058C, strain SHM2, hits give low values 1.01 | S. cerevisiae deletion strains, locus YLR102C, strain apc9, hits give low values 1.01 | S. cerevisiae deletion strains, locus YLR113W, strain HOG1, hits give low values 1.01 | S. cerevisiae deletion strains, locus YLR221C, strain rsa3, hits give low values 1.02 | S. cerevisiae deletion strains, locus YLR258W, strain gsy2, hits give low values 1.01 | S. cerevisiae deletion strains, locus YLR262C, strain YPT6 (second series), hits give low values 1.02 | S. cerevisiae deletion strains, locus YLR262C, strain YPT6, hits give low values 1.07 | S. cerevisiae deletion strains, locus YLR268W, strain sec22, hits give low values 1.02 | S. cerevisiae deletion strains, locus YLR320W, strain mms22, hits give low values 1.01 | S. cerevisiae deletion strains, locus YLR330W, strain CHS5, hits give low values 1.01 | S. cerevisiae deletion strains, locus YLR342W, strain FKS1 (second series), hits give low values 1.02 | S. cerevisiae deletion strains, locus YLR342W, strain FKS1, hits give low values 1.05 | S. cerevisiae deletion strains, locus YLR357W, strain rsc2, hits give low values 1.03 | S. cerevisiae deletion strains, locus YLR370C, strain arc18, hits give low values 1.02 | S. cerevisiae deletion strains, locus YLR371W, strain rom2, hits give low values 1.01 | S. cerevisiae deletion strains, locus YLR384C, strain iki3, hits give low values 1.01 | S. cerevisiae deletion strains, locus YLR418C, strain cdc73, hits give low values 1.03 | S. cerevisiae deletion strains, locus YML016C, strain PPZ1, hits give low values 1.01 | S. cerevisiae deletion strains, locus YML032C, strain rad52, hits give low values 1.01 | S. cerevisiae deletion strains, locus YML120C, strain ndi1, hits give low values 1.04 | S. cerevisiae deletion strains, locus YML124C, strain tub3, hits give low values 1.01 | S. cerevisiae deletion strains, locus YMR058W, strain fet3, hits give low values 1.04 | S. cerevisiae deletion strains, locus YMR078C, strain ctf18, hits give low values 1.02 | S. cerevisiae deletion strains, locus YMR125W, strain sto1, hits give low values 1.01 | S. cerevisiae deletion strains, locus YMR129W, hits give low values 1.03 | S. cerevisiae deletion strains, locus YMR205C, strain PFK2, hits give low values 1.03 | S. cerevisiae deletion strains, locus YMR223W, strain ubp8, hits give low values 1.01 | S. cerevisiae deletion strains, locus YMR231W, strain pep5, hits give low values 1.02 | S. cerevisiae deletion strains, locus YMR263W, strain SAP30, hits give low values 1 | S. cerevisiae deletion strains, locus YMR307W, strain GAS1, hits give low values 1.05 | S. cerevisiae deletion strains, locus YNL067W, strain RPL9B, hits give low values 1 | S. cerevisiae deletion strains, locus YNL071W, strain lat1, hits give low values 1.01 | S. cerevisiae deletion strains, locus YNL183C, strain NPR1, hits give low values 0.953 | S. cerevisiae deletion strains, locus YNL209W, strain ssb2, hits give low values 1.02 | S. cerevisiae deletion strains, locus YNL233W, strain BNI4, hits give low values 1.01 | S. cerevisiae deletion strains, locus YNL248C, strain rpa49, hits give low values 1.05 | S. cerevisiae deletion strains, locus YNL250W, strain rad50, hits give low values 1.01 | S. cerevisiae deletion strains, locus YNL271C, strain bni1, hits give low values 1.03 | S. cerevisiae deletion strains, locus YNL298W, strain CLA4, hits give low values 1.01 | S. cerevisiae deletion strains, locus YNL307C, strain MCK1, hits give low values 1.01 | S. cerevisiae deletion strains, locus YNL322C, strain KRE1 (second series), hits give low values 1.01 | S. cerevisiae deletion strains, locus YNR049C, strain mso1, hits give low values 1.02 | S. cerevisiae deletion strains, locus YNR052C, strain pop2, hits give low values 1 | S. cerevisiae deletion strains, locus YOL006C, strain TOP1, hits give low values 1.06 | S. cerevisiae deletion strains, locus YOL012C, strain htz1 2.07 | S. cerevisiae deletion strains, locus YOL147C, strain pex11, hits give low values 1.01 | S. cerevisiae deletion strains, locus YOR001W, strain rrp6, hits give low values 1.05 | S. cerevisiae deletion strains, locus YOR061W, strain CKA2, hits give low values 1.01 | S. cerevisiae deletion strains, locus YOR069W, strain VPS5, hits give low values 1.01 | S. cerevisiae deletion strains, locus YOR070C, strain gyp1, hits give low values 1.01 | S. cerevisiae deletion strains, locus YOR080W, strain dia2, hits give low values 1.04 | S. cerevisiae deletion strains, locus YOR083W, strain WHI5, hits give low values 1.05 | S. cerevisiae deletion strains, locus YOR106W, strain vam3, hits give low values 1.04 | S. cerevisiae deletion strains, locus YOR136W, strain idh2, hits give low values 1.02 | S. cerevisiae deletion strains, locus YOR144C, strain elg1, hits give low values 1.01 | S. cerevisiae deletion strains, locus YOR184W, strain ser1, hits give low values 1.02 | S. cerevisiae deletion strains, locus YOR231W, strain MKK1, hits give low values 1.01 | S. cerevisiae deletion strains, locus YOR265W, strain rbl2, hits give low values 1.01 | S. cerevisiae deletion strains, locus YOR270C, strain vph1, hits give low values 1.07 | S. cerevisiae deletion strains, locus YOR290C, strain snf2, hits give low values 1.01 | S. cerevisiae deletion strains, locus YOR316C, strain cot1, hits give low values 1.01 | S. cerevisiae deletion strains, locus YPL051W, strain arl3, hits give low values 1.04 | S. cerevisiae deletion strains, locus YPL078C, strain atp4, hits give low values 1.05 | S. cerevisiae deletion strains, locus YPL106C, strain sse1, hits give low values 1.03 | S. cerevisiae deletion strains, locus YPL240C, strain hsp82, hits give low values 1.01 | S. cerevisiae deletion strains, locus YPL256C, strain CLN2, hits give low values 1.02 | S. cerevisiae deletion strains, locus YPR119W, strain clb2, hits give low values 1 | S. cerevisiae deletion strains, locus YPR141C, strain kar3, hits give low values 1.01 | S. cerevisiae deletion strains, locus YPR163C, strain tif3, hits give low values 1.02 | S. cerevisiae deletion strains, locus YPR167C, strain met16, hits give low values 1.02 | S. cerevisiae deletion strains, strain wtn01, hits give low values 1.02 | S. cerevisiae strains, strain wild type, hits give low values 1
